# Test results published in PubChem BioAssay (Tox21).
# Where “and” joins values, the source holds several entries; their conditions need not be identical. Equal values may be shown once. Records with an inconclusive call do not appear. A call without a number means that no potency is given here. Some compounds were tested as several samples or in several runs, with calls that do not always agree. Calls of active or inactive are those of the source. Unless noted, calls come from the whole dose curve; as a rule, active = well fitted curve in the direction sought with a large enough effect in the repeat runs; inconclusive = weak or mixed curves; inactive = no such curve, though single readings can be large; an effect the other way counts as inactive or inconclusive.
# Legend:
# [1] = qHTS assay to identify aromatase inhibitors - cell viability counter screen (AID 743084); conditions: MCF-7 aro ERE viability, CellTiter-Fluor, 24 h; series mostly up to 70.3 µM;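 note: cells stimulated with testosterone during compound exposure; nearly all actives have a fitted effect of over 55% in size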; note: potency is the fitted concentration of half-maximal effect
# [2] = target: Aryl hydrocarbon receptor (Homo sapiens) (UniProt P35869); assay: qHTS assay to identify small molecule that activate the aryl hydrocarbon receptor (AhR) signaling pathway (AID 743085); conditions: HepG2 AhR-luc (HG2L7.5c1), luciferase, 24 h; series mostly up to 70.3 µM; note: nearly all actives have a fitted effect of over 15% in size; note: potency is the fitted concentration of half-maximal effect;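 for activation: HG2L7.5c1 human HepG2 liver cells with stably integrated DRE-driven firefly reporter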
# Sequence of Aryl hydrocarbon receptor (Homo sapiens) (P35869 whole entry, looked up): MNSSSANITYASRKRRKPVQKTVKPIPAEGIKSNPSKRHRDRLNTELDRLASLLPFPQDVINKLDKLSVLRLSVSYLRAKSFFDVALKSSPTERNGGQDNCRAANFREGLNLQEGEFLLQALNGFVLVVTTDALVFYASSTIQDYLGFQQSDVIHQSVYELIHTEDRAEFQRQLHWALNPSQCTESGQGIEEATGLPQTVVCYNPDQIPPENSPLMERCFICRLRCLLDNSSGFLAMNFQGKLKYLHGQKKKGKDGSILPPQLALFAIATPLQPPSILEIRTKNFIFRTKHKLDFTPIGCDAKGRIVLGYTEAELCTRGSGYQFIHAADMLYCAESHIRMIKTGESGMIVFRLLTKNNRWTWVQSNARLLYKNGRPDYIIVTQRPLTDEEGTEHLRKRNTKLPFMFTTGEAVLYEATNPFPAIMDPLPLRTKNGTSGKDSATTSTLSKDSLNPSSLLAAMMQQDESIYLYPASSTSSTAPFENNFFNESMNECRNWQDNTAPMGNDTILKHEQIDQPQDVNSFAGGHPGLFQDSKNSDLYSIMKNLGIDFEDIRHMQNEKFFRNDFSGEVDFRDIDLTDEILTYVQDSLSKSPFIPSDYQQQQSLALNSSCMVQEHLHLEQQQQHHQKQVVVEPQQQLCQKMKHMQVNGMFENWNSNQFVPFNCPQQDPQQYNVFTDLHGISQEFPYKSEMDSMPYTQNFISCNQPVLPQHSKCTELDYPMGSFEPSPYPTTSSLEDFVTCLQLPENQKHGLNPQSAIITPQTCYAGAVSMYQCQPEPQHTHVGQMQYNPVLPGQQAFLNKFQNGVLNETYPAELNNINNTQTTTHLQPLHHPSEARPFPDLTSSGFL
# In short: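 HepG2 cells stably carrying a 20-DRE firefly luciferase reporter (HG2L7.5c1) treated with compound for 24 hr at 37C. Luciferase read by ONE-Glo luminescence, with CellTiter-Fluor viability read first.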
# [3] = qHTS assay to identify small molecule that activate the aryl hydrocarbon receptor (AhR) signaling pathway - cell viability counter screen (AID 743086); conditions: HepG2-AhR-luc viability, CellTiter-Fluor, 24 h; series mostly up to 70.3 µM; note: nearly all actives have a fitted effect of over 45% in size; note: potency is the fitted concentration of half-maximal effect
# In short: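 HepG2-AhR-luc (HG2L7.5c1) cells, 4000/well, treated 24 h at 37 C with compound; viability measured as CellTiter-Fluor fluorescence after 30 min in the same wells as the luciferase read.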
# [4] = target: Peroxisome proliferator-activated receptor gamma (Homo sapiens) (UniProt P37231); assay: qHTS assay to identify small molecule agonists of the peroxisome proliferator-activated receptor gamma (PPARg) signaling pathway (AID 743094; active = well fitted activation curve with a large enough effect in the signal ratio in the repeat runs, not every such curve was filed as active; the % refers to the signal ratio; note: potency is the fitted concentration of half-maximal effect); conditions: HEK293H PPARg-UAS-bla, beta-lactamase FRET ratio, 17 h; series mostly up to 57 µM
# Sequence of Peroxisome proliferator-activated receptor gamma (Homo sapiens) (P37231 whole entry, looked up): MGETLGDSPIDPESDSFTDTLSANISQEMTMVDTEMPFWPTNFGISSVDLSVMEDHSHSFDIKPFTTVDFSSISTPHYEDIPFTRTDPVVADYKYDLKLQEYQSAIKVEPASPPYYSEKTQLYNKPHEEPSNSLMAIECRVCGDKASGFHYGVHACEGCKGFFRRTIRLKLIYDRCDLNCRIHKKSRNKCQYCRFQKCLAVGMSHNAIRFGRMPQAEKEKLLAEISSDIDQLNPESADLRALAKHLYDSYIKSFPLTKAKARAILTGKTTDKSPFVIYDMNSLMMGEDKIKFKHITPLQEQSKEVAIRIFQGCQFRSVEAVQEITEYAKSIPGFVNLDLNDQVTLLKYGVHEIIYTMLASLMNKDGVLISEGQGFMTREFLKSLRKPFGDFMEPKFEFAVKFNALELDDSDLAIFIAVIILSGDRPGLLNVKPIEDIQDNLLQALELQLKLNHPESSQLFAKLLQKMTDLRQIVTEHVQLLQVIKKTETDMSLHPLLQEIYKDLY
# In short: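 Reporter activation was scored by fluorescence of cleaved LiveBLAzer B/G substrate (1 h, room temperature) in PPARg-bla HEK293H cells previously treated 17 h at 37C with DMSO-dissolved compounds.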
# [5] = target: Peroxisome proliferator-activated receptor gamma (Homo sapiens) (UniProt P37231); assay: qHTS assay to identify small molecule antagonists of the peroxisome proliferator-activated receptor gamma (PPARg) signaling pathway (AID 743191; calls by dose curve; note: nearly all actives have a fitted effect of over 30% in size; note: potency is the fitted concentration of half-maximal effect); conditions: HEK293H PPARg-UAS-bla, beta-lactamase ratio, antagonist, 17 h; series mostly up to 62.6 µM
# In short: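 GeneBLAzer PPARg UAS-bla HEK293H cells, 5 h post-plating, exposed to compounds 17 h at 37C. LiveBLAzer B/G FRET substrate added for 1 h at room temperature; beta-lactamase reporter read by fluorescence intensity.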
# [6] = qHTS assay to identify small molecule antagonists of the peroxisome proliferator-activated receptor gamma (PPARg) signaling pathway - cell viability counter screen (AID 743194); conditions: PPARg-bla HEK293H viability, CellTiter-Glo luminescence, 17 h, co-treated with 50 nM rosiglitazone; series mostly up to 62.6 µM; note: nearly all actives have a fitted effect of over 55% in size; note: potency is the fitted concentration of half-maximal effect
# In short: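 Cytotoxicity counter screen in PPARg-bla HEK293H cells, same wells as reporter assay. Compounds plus 50 nM rosiglitazone (final) for 17 h at 37 C, then viability read by CellTiter-Glo luminescence.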
# [7] = qHTS assay for small molecule agonists of the antioxidant response element (ARE) signaling pathway - cell viability counter screen (AID 743203; calls by dose curve; note: nearly all actives have a fitted effect of over 55% in size; note: potency is the fitted concentration of half-maximal effect); conditions: ARE-bla HepG2 viability, CellTiter-Glo luminescence, 16 h; series mostly up to 73.3 µM
# In short: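 Viability counter screen: stably transfected ARE-bla HepG2 line, 16 hrs compound exposure at 37C/5% CO2, ATP-based CellTiter-Glo luminescence measured in the reporter wells.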
# [8] = qHTS assay for small molecule activators of the heat shock response signaling pathway - cell viability counter screen (AID 743209); conditions: HSE-bla HeLa viability, CellTiter-Glo luminescence, 5 h; series mostly up to 62.6 µM; note: nearly all actives have a fitted effect of over 50% in size; note: potency is the fitted concentration of half-maximal effect
# In short: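 Viability of HSE-bla HeLa cells is measured with CellTiter-Glo in the wells already used for the reporter read. Compound exposure lasts 5 h at 37 C, and luminescence is read after 30 min at room temperature.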
# [9] = qHTS assay for small molecule agonists of the antioxidant response element (ARE) signaling pathway (AID 743202; active = well fitted activation curve with a large enough effect in the signal ratio in the repeat runs, not every such curve was filed as active; the % refers to the signal ratio; note: potency is the fitted concentration of half-maximal effect); conditions: HepG2 ARE-bla reporter, beta-lactamase FRET, 16 h; series mostly up to 73.3 µM
# In short: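 HepG2 ARE-bla reporter line, 2,000 cells/well; 5 h preincubation 37 C/5% CO2; compound (DMSO) 16 h 37 C; B/G FRET substrate 2 h RT; fluorescence intensity.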
# [10] = qHTS assay for small molecule activators of the heat shock response signaling pathway (AID 743210; active = well fitted activation curve with a large enough effect in the signal ratio in the repeat runs, with a control signal flat, not every such curve was filed as active; the % refers to the signal ratio;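 note: HeLa cells with beta-lactamase reporter driven by heat shock elements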); conditions: HeLa HSE-bla reporter, beta-lactamase ratio, 5 h; series mostly up to 62.6 µM
# In short: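 Beta-lactamase reporter read-out: FRET substrate fluorescence after 2.5 h at RT, following 5 h compound treatment at 37 C of HeLa cells carrying HSE-driven bla reporter; quantitative HTS format.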
SMILES,Potency [1],Potency [2],Potency [3],Potency [4],Potency [5],Potency [6],Potency [7],Potency [8],Potency [9],outcome [10]
Cc1c(C(=O)O)c(O)cc2c1C(=O)c1c(O)c([C@@H]3O[C@H](CO)[C@@H](O)[C@H](O)[C@H]3O)c(O)c(O)c1C2=O,29.8 µM (active) and 13.3 µM (active) and 24.3 µM (active),inactive,26.6 µM (active) and 21.7 µM (active),inactive,inactive,inactive,inactive,inactive,–,–
C1CCC(C(CC2CCCCN2)C2CCCCC2)CC1 (stereo not given),18.8 µM (active),inactive,18.8 µM (active),–,inactive,33.5 µM (active),29.8 µM (active),33.5 µM (active),–,–
O=S1(=O)OC(c2ccc(O)cc2)(c2ccc(O)cc2)c2ccccc21,27.3 µM (active),inactive,24.3 µM (active),inactive,inactive,inactive,inactive,inactive,inactive,inactive
Nc1ccc(S(N)(=O)=O)cc1,inactive,inactive,inactive,–,–,inactive,inactive,inactive,inactive,inactive
CCCC[P+](CCCC)(CCCC)CCCC,inactive,inactive,inactive,–,–,inactive,inactive,inactive,inactive,inactive
Oc1ccccc1,inactive,inactive,inactive,–,–,inactive,inactive,inactive,inactive,–
C=C1CC[C@H](O)C/C1=C\C=C1/CCC[C@]2(C)[C@@H]([C@H](C)CCCC(C)C)CC[C@@H]12,inactive,inactive,inactive,–,54.4 µM (active),61.1 µM (active),–,48.5 µM (active),21.5 µM (active),–
CCCCCCCCCCCCCCCC[N+](C)(C)Cc1ccccc1,26.6 µM (active) and 49.4 µM (active),inactive,29.8 µM (active),inactive,–,25.3 µM (active) and 17.7 µM (active) and 33.5 µM (active),63.1 µM (active) and 49.4 µM (active) and 29.8 µM (active),50.5 µM (active) and 44.4 µM (active) and 23.7 µM (active),–,–
O=C1c2c(O)cccc2Cc2cccc(O)c21,inactive,inactive,inactive,inactive,–,inactive,inactive,inactive,–,–
NS(=O)(=O)O,inactive,inactive,inactive,inactive,inactive,inactive,inactive,inactive,inactive,inactive
Cc1ncc([N+](=O)[O-])n1C,inactive,inactive,inactive,–,–,inactive,inactive,inactive,inactive,–
Cc1cc(=O)oc2cc(O)ccc12,inactive,inactive,inactive,49 µM (active),–,inactive,inactive,inactive,–,–
COc1ccc(CN(CCN(C)C)c2ccccn2)cc1,inactive,inactive,inactive,–,–,inactive,inactive,inactive,inactive,–
COc1ccc2c(c1)c(CC(=O)O)c(C)n2C(=O)c1ccc(Cl)cc1,inactive,inactive,inactive,–,–,inactive,inactive,inactive,inactive,–
CCN(Cc1c(F)cccc1Cl)c1c([N+](=O)[O-])cc(C(F)(F)F)cc1[N+](=O)[O-],inactive,inactive,inactive,–,–,inactive,inactive,inactive,inactive,–
CCCCOC(=O)c1ccc(O)cc1,inactive,inactive,inactive,inactive,–,inactive,inactive,inactive,inactive,inactive
O=CC(=O)c1ccccc1,inactive,inactive,inactive,inactive,–,inactive,inactive,–,inactive,–
Nc1c(N=Nc2ccc(-c3ccc(N=Nc4cc(S(=O)(=O)O)c5ccccc5c4N)cc3)cc2)cc(S(=O)(=O)O)c2ccccc12,13.3 µM (active) and 4.32 µM (active),23.7 µM (active) and 24.3 µM (active),21.1 µM (active) and 9.68 µM (active),inactive,–,inactive,–,inactive,–,inactive
CCOc1ccc(NC(C)=O)cc1,inactive,inactive,inactive,inactive,inactive,inactive,inactive,inactive,inactive,inactive
CN(C)C(=S)SC(=S)N(C)C,3.35 µM (active) and 994 nM (active) and 486 nM (active),inactive,1.57 µM (active) and 1.09 µM (active),–,inactive,inactive,–,–,–,–
CC(C)NCC(O)c1ccc(O)c(O)c1 (stereo not given),inactive,inactive,inactive,–,–,inactive,inactive,inactive,inactive,–
NC(=O)n1c(O)c(C(=O)c2cccs2)c2cc(Cl)ccc21,inactive,23.7 µM (active),inactive,–,–,–,–,–,–,inactive
CN(C)CCOC(c1ccccc1)c1ccccc1,inactive,–,inactive,–,–,inactive,inactive,inactive,inactive,inactive
O=C(Nc1ncc([N+](=O)[O-])s1)c1cccs1,–,2.98 µM (active),inactive,–,–,–,–,–,–,–
CC(C)c1c(C(=O)Nc2ccccc2)c(-c2ccccc2)c(-c2ccc(F)cc2)n1CC[C@@H](O)C[C@@H](O)CC(=O)O,inactive,–,inactive,–,–,inactive,inactive,inactive,13.2 µM (active),inactive

SMILES,Potency [1],Potency [2],Potency [3],Potency [4],Potency [5],Potency [6],Potency [7],Potency [8],Potency [9],outcome [10]
CN(C)C(=O)Nc1ccc(Cl)c(Cl)c1,inactive,–,inactive,inactive,inactive,inactive,inactive,inactive,inactive,–
O=C1OC2(c3ccccc31)c1cc(Br)c(O)c(Br)c1Oc1c2cc(Br)c(O)c1Br,9.44 µM (active) and 2.2 µM (active) and 4.45 µM (active),inactive,10.6 µM (active) and 2.77 µM (active) and 6.28 µM (active),–,–,inactive,inactive,inactive,–,–
CCCCCCc1ccc(O)cc1O,–,inactive,inactive,inactive,11.9 µM (active),inactive,inactive,inactive,24.4 µM (active) and 26.6 µM (active),–
C1=CC2C3C=CC(C3)C2C1 (stereo not given),inactive,–,inactive,–,–,–,inactive,inactive,–,–
COc1ccc(C(Cl)=C(c2ccc(OC)cc2)c2ccc(OC)cc2)cc1,inactive,inactive,inactive,–,–,inactive,inactive,inactive,–,–
Nc1ccc2c(c1)CN1C(=O)c3ccccc3C1=N2,–,–,–,–,–,inactive,inactive,inactive,–,–
CCOC(N)=O,inactive,–,inactive,–,–,inactive,inactive,inactive,inactive,–
Cc1ccc(S(=O)(=O)O)cc1,inactive,–,inactive,–,–,inactive,inactive,inactive,inactive,–
OC[C@H]1O[C@H](O[C@]2(CCl)O[C@H](CCl)[C@@H](O)[C@@H]2O)[C@H](O)[C@@H](O)[C@H]1Cl,inactive,inactive,inactive,–,–,inactive,inactive,inactive,inactive,inactive
CN[C@H]1CC[C@@H](c2ccc(Cl)c(Cl)c2)c2ccccc21,–,inactive,inactive,–,–,–,18.8 µM (active),–,–,–
COc1cccc(O)c1O,–,31.8 µM (active),–,–,–,inactive,inactive,–,–,–
Nc1ccc([N+](=O)[O-])cc1O,24.3 µM (active),13.7 µM (active),38.6 µM (active),–,–,–,inactive,inactive,–,–
CCCCCCCCCCCC[N+](C)(C)Cc1ccccc1,inactive and 67.3 µM (active),inactive,59.2 µM (active),–,–,17 µM (active) and 15 µM (active) and 26.6 µM (active),26.8 µM (active) and 29.7 µM (active),34 µM (active) and 18.9 µM (active) and 16.8 µM (active),–,–
O=C1NS(=O)(=O)c2ccccc21,inactive,–,inactive,–,–,inactive,inactive,inactive,inactive,–
CC/C(=C(\c1ccccc1)c1ccc(OCCN(C)C)cc1)c1ccccc1,27.3 µM (active) [middle of 5 runs],inactive,inactive and 61.6 µM (active),–,–,–,19.5 µM (active) and 27.3 µM (active) and 26.6 µM (active),inactive and 35 µM (active) and 43.6 µM (active),–,–
Nc1ccc(O)c([N+](=O)[O-])c1,–,43.3 µM (active),–,inactive,–,–,–,–,–,inactive
CCc1nc(N)nc(N)c1-c1ccc(Cl)cc1,inactive,inactive,inactive,–,–,inactive,5.31 µM (active),inactive,–,–
CN1[C@@H]2CC(OC(=O)[C@H](CO)c3ccccc3)C[C@H]1[C@@H]1O[C@@H]12 (stereo not given in full),inactive,–,inactive,inactive,inactive,inactive,inactive,inactive,inactive,–
CCCCC(CC)C(=O)O (stereo not given),inactive,–,inactive,inactive,inactive,inactive,inactive,inactive,inactive,–
C=C(C)C(=O)OCC(C)O (stereo not given),inactive,inactive,inactive,–,–,inactive,inactive,inactive,inactive,inactive
CC(=O)CC(c1ccccc1)c1c(O)c2ccccc2oc1=O (stereo not given),–,–,inactive,–,–,inactive,inactive,inactive,inactive,–
CC(=O)Nc1c(I)c(NC(C)=O)c(I)c(C(=O)O)c1I,–,–,inactive,–,–,inactive,inactive,inactive,inactive,–
COc1ccc(OC(F)(F)F)cc1CN[C@H]1CCCN[C@H]1c1ccccc1,inactive,inactive,54.5 µM (active),–,–,inactive,27.3 µM (active),inactive,–,–
CN1CCc2cccc3c2[C@H]1Cc1ccc(O)c(O)c1-3,29.8 µM (active) and 24.6 µM (active) and 20.4 µM (active),–,inactive and 61.8 µM (active),inactive,6.49 µM (active),44.1 µM (active) and 3.65 µM (active),49.1 µM (active) and 5.74 µM (active),inactive,–,–
COc1ccc2cc(S(=O)(=O)N[C@H](CC(=O)N[C@H](Cc3ccc(CN4[C@H](C)CCC[C@@H]4C)cc3)C(=O)N(C)C(C)C)c3ccc4c(c3)OCO4)ccc2c1,46 µM (active),inactive,23 µM (active),–,–,46.3 µM (active),18.3 µM (active),inactive,–,inactive
